Measurements published in PubChem BioAssay (Tox21).
Results filed as inconclusive are left out. Calls of active or inactive are those of the source. Unless noted, calls follow the shape of the dose curve; as a rule, active = well fitted curve in the direction sought with a large enough effect in the repeat runs; inconclusive = weak or mixed curves; inactive = no such curve, though single readings can be large; an effect the other way counts as inactive or inconclusive.

What was measured:
[1] = qHTS assay to identify small molecule that activate the aryl hydrocarbon receptor (AhR) signaling pathway - cell viability counter screen (AID 743086);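 also: HepG2 liver cells carrying the AhR DRE luciferase reporter; series mostly up to about 70 µM; nearly all actives have a fitted effect of over 45% in size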
Summary of the method: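 Cytotoxicity counter screen: CellTiter-Fluor signal (30 min, 37 C) in 4000 HepG2 cells/well carrying the DRE-luciferase reporter, following 24 h compound exposure at 37 C.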

[2] = qHTS assay to identify small molecule antagonists of the peroxisome proliferator-activated receptor gamma (PPARg) signaling pathway - cell viability counter screen (AID 743194); also: nearly all actives have a fitted effect of over 55% in size
Summary of the method: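 Viability was measured as CellTiter-Glo luminescence in GeneBLAzer PPARg UAS-bla HEK293H cells. These cells had been exposed 17 h at 37 C to compounds together with rosiglitazone at 50 nM final, with the beta-lactamase readout taken in the same wells.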

[3] = qHTS assay for small molecule agonists of the antioxidant response element (ARE) signaling pathway - cell viability counter screen (AID 743203; calls by dose curve; also: nearly all actives have a fitted effect of over 55% in size)
Summary of the method: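 CellSensor ARE-bla HepG2 cells, 2,000 per well, rested 5 hrs at 37C/5% CO2, then exposed to compound in DMSO for 16 hrs; viability read as CellTiter-Glo luminescence after 30 min at room temperature, in the reporter wells.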

[4] = qHTS assay for small molecule activators of the heat shock response signaling pathway (AID 743210; active = well fitted activation curve with a large enough effect in the signal ratio in the repeat runs, with a control signal flat, not every such curve was filed as active; the % refers to the signal ratio;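 also: HeLa cells with beta-lactamase reporter driven by heat shock elements; series mostly up to about 63 µM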)
Summary of the method: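 In HSE-bla HeLa cells, 5 h compound incubation (37 C) precedes addition of LiveBLAzer B/G substrate; after 2.5 h at room temperature, fluorescence intensity indicates reporter induction.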

[5] = qHTS assay to identify small molecule agonists of the peroxisome proliferator-activated receptor delta (PPARd) signaling pathway - cell viability counter screen (AID 743211); also: nearly all actives have a fitted effect of over 55% in size
Summary of the method: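 Tox21 library compounds, delivered in DMSO, were incubated 17 h with PPARd-bla HEK293H cells; cytotoxicity was taken from CellTiter-Glo luminescence read 30 min after reagent addition.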

[6] = biological target: Peroxisome proliferator-activated receptor delta (Homo sapiens) (UniProt Q03181); assay: qHTS assay to identify small molecule agonists of the peroxisome proliferator-activated receptor delta (PPARd) signaling pathway (AID 743212; calls by dose curve)
Sequence of Peroxisome proliferator-activated receptor delta (Homo sapiens) (Q03181 whole entry, looked up): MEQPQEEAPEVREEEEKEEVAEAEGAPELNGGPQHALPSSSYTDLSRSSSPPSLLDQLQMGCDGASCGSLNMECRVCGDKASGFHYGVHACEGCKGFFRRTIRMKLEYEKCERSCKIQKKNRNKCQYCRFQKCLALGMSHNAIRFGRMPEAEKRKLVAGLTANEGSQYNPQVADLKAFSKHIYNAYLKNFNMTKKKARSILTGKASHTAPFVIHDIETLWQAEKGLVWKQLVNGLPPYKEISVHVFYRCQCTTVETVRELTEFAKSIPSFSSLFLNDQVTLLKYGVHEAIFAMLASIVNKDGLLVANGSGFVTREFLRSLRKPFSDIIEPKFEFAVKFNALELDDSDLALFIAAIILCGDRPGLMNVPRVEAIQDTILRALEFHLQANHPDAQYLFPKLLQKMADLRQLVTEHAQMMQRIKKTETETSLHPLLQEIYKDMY
Summary of the method: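 HEK293H UAS-bla reporter cells, human PPARd system; compounds delivered in DMSO after 5 h plating, then at 37 C. Beta-lactamase FRET read, 2 h RT substrate step.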

[7] = biological target: Peroxisome proliferator-activated receptor delta (Homo sapiens) (UniProt Q03181); assay: qHTS assay to identify small molecule antagonists of the peroxisome proliferator-activated receptor delta (PPARd) signaling pathway (AID 743215; active = well fitted inhibition curve with a large enough effect in the signal ratio in the repeat runs, not every such curve was filed as active; the % refers to the signal ratio;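 also: cells stimulated with agonist L165041 at 300 nM final during compound exposure; series mostly up to about 62 µM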)
Summary of the method: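 PPARd UAS-bla HEK293H cells were pre-incubated 5 h at 37 C, then given test compounds in DMSO plus agonist L165041 (300 nM final). After 17 h at 37 C, beta-lactamase FRET substrate was added; fluorescence read after 2 h at room temperature.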

[8] = qHTS assay to identify small molecule agonists of the farnesoid-X-receptor (FXR) signaling pathway - cell viability counter screen (AID 743218); also: nearly all actives have a fitted effect of over 45% in size
Summary of the method: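 FXR-UAS-bla HEK 293T cells, plated 5 h at 37 C, were exposed to compounds for 16 h at 37 C. CellTiter-Glo was then added to the same wells as the bla readout; luminescence read after 30 min at room temperature.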

[9] = biological target: Vitamin D3 receptor (Homo sapiens) (UniProt P11473); assay: qHTS assay to identify small molecule agonists of the vitamin D receptor (VDR) signaling pathway (AID 743222; calls by dose curve)
Sequence of Vitamin D3 receptor (Homo sapiens) (P11473 whole entry, looked up): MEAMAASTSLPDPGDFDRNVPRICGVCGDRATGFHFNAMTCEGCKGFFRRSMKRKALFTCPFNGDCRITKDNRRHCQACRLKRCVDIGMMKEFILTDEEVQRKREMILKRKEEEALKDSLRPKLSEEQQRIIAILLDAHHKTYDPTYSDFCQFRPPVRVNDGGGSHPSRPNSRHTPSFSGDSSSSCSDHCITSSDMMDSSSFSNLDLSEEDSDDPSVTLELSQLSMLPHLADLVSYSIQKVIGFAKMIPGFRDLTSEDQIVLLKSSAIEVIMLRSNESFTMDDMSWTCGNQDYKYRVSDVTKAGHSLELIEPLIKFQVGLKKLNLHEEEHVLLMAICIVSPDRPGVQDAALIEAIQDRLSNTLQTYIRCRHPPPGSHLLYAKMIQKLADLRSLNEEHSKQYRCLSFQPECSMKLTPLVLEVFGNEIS
Summary of the method: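 VDR-bla cells were plated 4 h at 37C/5% CO2, then exposed to compounds in DMSO for 16 h. After LiveBLAzer B/G FRET substrate addition and 2 h at room temperature, beta-lactamase reporter fluorescence was read.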

[10] = qHTS assay to identify small molecule agonists of the vitamin D receptor (VDR) signaling pathway - cell viability counter screen (AID 743224); also: series mostly up to about 63 µM; nearly all actives have a fitted effect of over 50% in size
Summary of the method: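 VDR-bla cells were preincubated 4 h at 37C/5% CO2, then exposed to compounds for 16 h. After the 2 h room-temperature bla FRET read, CellTiter-Glo was added to the same wells and luminescence read after 30 min.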

[11] = biological target: Peroxisome proliferator-activated receptor gamma (Homo sapiens) (UniProt P37231); assay: qHTS assay to identify small molecule antagonists of the peroxisome proliferator-activated receptor gamma (PPARg) signaling pathway (AID 743191; calls by dose curve; also: nearly all actives have a fitted effect of over 30% in size; also: potency is read from the fitted curve at half-maximal effect)
Sequence of Peroxisome proliferator-activated receptor gamma (Homo sapiens) (P37231 whole entry, looked up): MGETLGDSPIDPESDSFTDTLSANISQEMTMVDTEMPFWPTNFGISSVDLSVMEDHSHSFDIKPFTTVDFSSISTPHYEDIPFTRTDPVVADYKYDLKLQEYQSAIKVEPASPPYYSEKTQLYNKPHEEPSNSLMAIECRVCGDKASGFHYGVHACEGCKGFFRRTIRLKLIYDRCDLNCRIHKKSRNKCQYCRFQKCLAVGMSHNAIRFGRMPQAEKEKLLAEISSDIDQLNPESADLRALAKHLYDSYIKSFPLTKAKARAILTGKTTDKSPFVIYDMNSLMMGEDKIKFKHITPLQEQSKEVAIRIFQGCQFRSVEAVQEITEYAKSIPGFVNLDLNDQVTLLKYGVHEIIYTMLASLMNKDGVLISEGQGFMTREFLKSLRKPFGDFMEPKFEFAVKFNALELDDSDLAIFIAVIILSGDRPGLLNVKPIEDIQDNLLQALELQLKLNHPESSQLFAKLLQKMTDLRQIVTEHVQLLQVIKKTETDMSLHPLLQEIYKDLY
Summary of the method: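 Beta-lactamase reporter under UAS control in HEK293H PPARg-bla cells; compound treatment 17 h at 37C. Read-out: fluorescence intensity after 1 h room-temperature incubation with LiveBLAzer B/G FRET substrate.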

[12] = qHTS assay for small molecule activators of the heat shock response signaling pathway - cell viability counter screen (AID 743209); also: nearly all actives have a fitted effect of over 50% in size
Summary of the method: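 CellSensor HSE-bla HeLa cells, plated overnight at 37 C/5% CO2, were exposed to compounds in DMSO for 5 h at 37 C. Viability was then read in the same wells by CellTiter-Glo luminescence after 30 min at room temperature.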

[13] = qHTS assay to identify small molecule antagonists of the peroxisome proliferator-activated receptor delta (PPARd) signaling pathway - cell viability counter screen (AID 743213); also: nearly all actives have a fitted effect of over 50% in size
Summary of the method: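 Cytotoxicity counter screen: CellTiter-Glo luminescence read 30 min after addition, in the same wells as the reporter assay. There, PPARd UAS-bla HEK293H cells (3000/well) were treated 17 h at 37 C with compound and 300 nM L165041.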

[14] = qHTS assay to identify small molecule antagonists of the farnesoid-X-receptor (FXR) signaling pathway - cell viability counter screen (AID 743221; active = well fitted cell-killing curve with a large enough effect in the repeat runs, not every such curve was filed as active; also: nearly all actives have a fitted effect of over 50% in size)
Summary of the method: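 Cytotoxicity is taken from ATP luminescence (CellTiter-Glo, 30 min, room temperature) in FXR-bla HEK 293T cells previously incubated 16 h at 37 C with compound and chenodeoxycholic acid at 50 uM final.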

[15] = biological target: Vitamin D3 receptor (Homo sapiens) (UniProt P11473); assay: qHTS assay to identify small molecule antagonists of the vitamin D receptor (VDR) signaling pathway (AID 743223; active = well fitted inhibition curve with a large enough effect in the signal ratio in the repeat runs, not every such curve was filed as active; the % refers to the signal ratio)
Summary of the method: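 Quantitative HTS in VDR-bla reporter cells stimulated with 1alpha,25-dihydroxyvitamin D3, 3 nM final. Compound exposure 16 h, 37C, 5% CO2. Read-out: beta-lactamase FRET substrate fluorescence, 2 h RT.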

[16] = qHTS assay for small molecule agonists of the antioxidant response element (ARE) signaling pathway (AID 743202; active = well fitted activation curve with a large enough effect in the signal ratio in the repeat runs, not every such curve was filed as active; the % refers to the signal ratio; also: potency is read from the fitted curve at half-maximal effect)
Summary of the method: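 An ARE-responsive beta-lactamase gene stably integrated in HepG2 cells serves as reporter. After 5 h plating and 16 h compound incubation at 37 C, fluorescence of the B/G FRET substrate was measured.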

[17] = biological target: Bile acid receptor (Homo sapiens) (UniProt Q96RI1); assay: qHTS assay to identify small molecule agonists of the farnesoid-X-receptor (FXR) signaling pathway (AID 743220; active = well fitted activation curve with a large enough effect in the signal ratio in the repeat runs, not every such curve was filed as active; the % refers to the signal ratio)
Sequence of Bile acid receptor (Homo sapiens) (Q96RI1 whole entry, looked up): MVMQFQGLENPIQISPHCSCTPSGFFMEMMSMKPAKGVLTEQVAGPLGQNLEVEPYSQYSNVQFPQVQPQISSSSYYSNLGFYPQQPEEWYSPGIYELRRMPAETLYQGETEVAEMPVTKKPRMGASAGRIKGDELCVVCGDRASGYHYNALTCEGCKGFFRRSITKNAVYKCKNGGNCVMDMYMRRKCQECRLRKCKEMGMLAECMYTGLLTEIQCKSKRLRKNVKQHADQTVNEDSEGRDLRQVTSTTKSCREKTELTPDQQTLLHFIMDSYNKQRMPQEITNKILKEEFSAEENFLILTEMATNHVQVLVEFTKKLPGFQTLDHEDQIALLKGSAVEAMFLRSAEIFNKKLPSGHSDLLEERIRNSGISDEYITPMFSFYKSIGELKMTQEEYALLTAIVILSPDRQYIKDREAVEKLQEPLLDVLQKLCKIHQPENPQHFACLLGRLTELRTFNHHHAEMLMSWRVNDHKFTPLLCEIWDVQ
Summary of the method: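 Beta-lactamase reporter under UAS control in GeneBLAzer FXR HEK 293T cells (5000/well) measured with LiveBLAzer FRET substrate after 2 h at room temperature. Compound exposure lasted 16 h at 37C.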

Measured: Potency

COCc1c(C(C)C)nc(C(C)C)c(/C=C/[C@@H](O)C[C@@H](O)CC(=O)O)c1-c1ccc(F)cc1
not listed: [11] | [12] | [13] | [14] | [15] | [16] | [17]
inactive: all other assays above

C=CCNc1nc(NCC=C)nc(N2CCN(C(c3ccc(F)cc3)c3ccc(F)cc3)CC2)n1
not listed: [1] | [3] | [8] | [16] | [17]
inactive: all other assays above

CCCOC(=O)c1ccc(N)cc1
not listed: [10] | [11] | [12] | [16] | [17]
inactive: all other assays above

O=C(O)c1c(O)c(-c2ccccc2)nc2ccccc12
not listed: [1] | [3] | [7] | [8] | [11]
inactive: all other assays above

CCOc1cc(N)c(Cl)cc1C(=O)NCC1CN(Cc2ccc(F)cc2)CCO1 (stereo not drawn)
not listed: [7] | [8] | [10] | [11] | [12] | [16]
inactive: all other assays above

O=C(CCCCCCC(=O)Nc1ccccc1)NO
not listed: [2] | [3] | [8] | [9] | [11] | [16] | [17]
inactive: all other assays above

O=C1OCCN1/N=C/c1ccc([N+](=O)[O-])o1
active: [16] 15 µM
not listed: [1] | [3] | [11] | [13] | [15] | [17]
inactive: all other assays above

C/C(=N/NC(=O)c1ccncc1)C(=O)O
not listed: [1] | [2] | [10] | [15] | [17]
inactive: all other assays above

O=C(O)c1ccccc1NCCc1ccccc1
inactive: [2] | [3] | [12] | [4] | [5] | [6] | [13] | [7] | [14]

N#C/C(=C1/SC[C@@H](c2ccc(Cl)cc2Cl)S1)n1ccnc1
inactive: [1] | [2] | [12] | [4] | [5] | [13] | [8] | [14]

CCN(Cc1cccc(S(=O)(=O)O)c1)c1ccc(C(=C2C=CC(=[N+](CC)Cc3cccc(S(=O)(=O)[O-])c3)C=C2)c2ccccc2)cc1
active: [16] 38.3 µM
not listed: [6] | [7] | [9] | [11] | [15] | [17]
inactive: all other assays above

COCCOC(=O)C1=C(C)NC(C)=C(C(=O)OC/C=C/c2ccccc2)C1c1cccc([N+](=O)[O-])c1 (stereo not drawn)
active: [11] 18.8 µM
inactive: [2] | [12] | [4] | [13] | [7] | [8] | [14] | [15] | [10]
